In PubChem BioAssay (NCATS):
Inconclusive results are not listed. Calls of active or inactive are those of the source. The call rests on the fitted dose curve; in most records, active means well fitted curve in the direction sought with a large enough effect; inconclusive means small, poorly fitted or top-dose-only effect, or another doubt; inactive means no such curve, though single readings can be large; an effect the other way counts as inactive or inconclusive.

How the values were obtained:
[1] = target: Glutathione peroxidase 1 (Homo sapiens) (UniProt P07203); experiment: Primary qHTS Assay for Inhibitors of Recombinant Selenoprotein Glutathione Peroxidase 1 (GPX1) (AID 1845191); further: nearly all actives have a fitted effect of over 65% in size; on activity, negative = inhibition: on the % scale 0 is the no-effect control and ±100 the full control effect
Procedure, shortened: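 GR-coupled assay: compounds preincubated 30 min at room temperature with GPX1, then reaction started with CHP; final 10 nM GPX1, 1 mM GSH, 0.5 mM CHP, 0.5 mM NADPH, 100 nM GR, 0.01% BSA, pH 7.5 Tris buffer. NADPH fluorescence (340/450 nm) read at 0 and 15 min.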

[2] = target: Phospholipid hydroperoxide glutathione peroxidase GPX4 (Homo sapiens) (UniProt P36969); experiment: Primary qHTS Assay for Inhibitors of Recombinant Selenoprotein Glutathione Peroxidase 4 (GPX4) (AID 1845192); further: nearly all actives have a fitted effect of over 65% in size; on activity change, negative = inhibition: series mostly up to about 50 µM; on the % scale 0 is the no-effect control and ±100 the full control effect
Procedure, shortened: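 GR-coupled assay: recombinant GPX4 preincubated 30 min with compound at room temperature; final 200 nM GPX4, 1 mM GSH, 0.5 mM cumene hydroperoxide, 0.5 mM NADPH, 100 nM GR, 0.01% BSA, pH 7.5 Tris. NADPH fluorescence (340/450 nm) read at 0 and 15 min.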

[3] = target: Luciferin 4-monooxygenase (Photinus pyralis) (UniProt P08659); experiment: Primary firefly luciferase (FLuc) qHTS assay for identification of artifact compounds. (AID 1845220); further: nearly all actives have a fitted effect of over 60% in size; further: potency means the concentration at half of the fitted maximal effect;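 on activity change, negative = inhibition: series mostly up to about 54 µM; plate controls were DMSO vehicle for no effect and no enzyme for full effect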
Procedure, shortened: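 D-luciferin and ATP (10 uM each, final) in Tris acetate buffer pH 7.6 were incubated with compounds for 15 min at room temperature. The reaction was started with 10 nM Photinus pyralis luciferase and luminescence read after 5 min. Percent inhibition was fitted to a 4-parameter Hill equation.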

[4] = Primary fluorescence-based thiol-reactive (MSTI) qHTS assay for identification of artifact compounds. (AID 1845221); further: nearly all actives have a fitted effect of over 65% in size; further: potency means the concentration at half of the fitted maximal effect;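 on activity change, negative = thiol reactive: series mostly up to about 54 µM; thiol-reactive compounds lower the probe fluorescence signal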
Procedure, shortened: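 Probe: MSTI 4 uM, PBS pH 7.4, 2% DMSO. Incubation 1 h, RT, light-protected. Readout fluorescence 525/598 nm.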

[5] = system: Nanoluciferase (engineered Oplophorus gracilirostris luciferase); experiment: Primary Nanoluciferase (NLuc) qHTS assay for identification of artifact compounds. (AID 1845222);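 further: series mostly up to about 54 µM; 0% = DMSO and -100% = no enzyme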
Procedure, shortened: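 Diluted conditioned medium from NLuc-expressing S16 cells treated with compounds for 15 min at room temperature, then Nano-Glo substrate added; luminescence read after 5 min. Percent inhibition versus no-enzyme and DMSO controls fitted to 4-parameter Hill equation.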

[6] = Primary redox qHTS assay for identification of artifact compounds. (AID 1845223);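 further: 0% = DMSO and 100% = reference compound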
Procedure, shortened: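 Amplex Red (25 uM) and HRP (250 mU/mL) in HBSS, with compounds for 15 min, then 250 uM DTT for 30 min, room temperature, dark. Fluorescence 525/598 nm read; normalized to DMSO and 10 uM DA3003; Hill fit.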

Sequence of Phospholipid hydroperoxide glutathione peroxidase GPX4 (Homo sapiens) (P36969 whole entry, looked up): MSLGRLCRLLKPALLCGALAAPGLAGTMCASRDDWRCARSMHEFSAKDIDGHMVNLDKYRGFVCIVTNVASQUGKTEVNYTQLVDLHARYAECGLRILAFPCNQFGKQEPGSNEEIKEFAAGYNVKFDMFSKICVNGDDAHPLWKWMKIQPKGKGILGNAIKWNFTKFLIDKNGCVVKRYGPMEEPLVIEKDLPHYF
Sequence of Glutathione peroxidase 1 (Homo sapiens) (P07203 whole entry, looked up): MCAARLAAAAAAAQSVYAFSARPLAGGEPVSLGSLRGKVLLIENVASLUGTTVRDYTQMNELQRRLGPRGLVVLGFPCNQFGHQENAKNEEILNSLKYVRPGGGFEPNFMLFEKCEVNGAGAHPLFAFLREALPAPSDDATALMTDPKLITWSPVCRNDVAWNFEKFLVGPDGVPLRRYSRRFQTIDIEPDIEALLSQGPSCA

CC(C)=CCCC1(C)C=Cc2c(c(C)cc3c2[nH]c2ccccc23)O1 (stereo unspecified)
inactive: Potency [1] | Potency [2] | Potency [3] | Potency [5] | Potency [6]
active: Potency [4] 2.93 µM

C=C1C(=O)OC2/C=C(\CO)CC/C=C(\C=O)CC(OC(=O)CC(C)C)C12 (stereo unspecified)
inactive: Potency [1] | Potency [2] | Potency [3] | Potency [5]
active: Potency [4] 16.5 µM

O=C(c1cccc(Cl)c1F)N1CCN(Cc2cccc(Nc3nccs3)n2)CC1
inactive: Potency [1] | Potency [2] | Potency [3] | Potency [4] | Potency [5]

CCCCCCOc1cc2c(cc1N(C)c1ncc(C(=O)O)cn1)C(C)(C)CCC2(C)C
inactive: Potency [1] | Potency [2] | Potency [3] | Potency [4] | Potency [5] | Potency [6]

COc1ccc(CCO[C@@H]2CCCC[C@H]2N2CC[C@@H](O)C2)cc1OC
inactive: Potency [1] | Potency [2] | Potency [3] | Potency [4] | Potency [5] | Potency [6]

O=C(O)C(O[C@@H]1O[C@H](CO[C@@H]2O[C@H](CO)[C@@H](O)[C@H](O)[C@H]2O)[C@@H](O)[C@H](O)[C@H]1O)c1ccccc1 (stereo partly specified)
inactive: Potency [1] | Potency [2] | Potency [3] | Potency [4] | Potency [5] | Potency [6]

COc1cc(/C=C/C=O)cc(OC)c1O[C@@H]1O[C@H](CO)[C@@H](O)[C@H](O)[C@H]1O
active: Potency [4] 14.7 µM
inactive: Potency [1] | Potency [2] | Potency [3] | Potency [5] | Potency [6]

CC(=O)OC[C@H]1O[C@H](O[C@]2(CO)O[C@H](CO)[C@@H](OC(=O)/C=C/c3ccccc3)[C@@H]2O)[C@H](O)[C@@H](O)[C@@H]1O
active: Potency [4] 4.62 µM
inactive: Potency [1] | Potency [2] | Potency [3] | Potency [5]

OCCc1ccc(O[C@@H]2O[C@H](CO)[C@@H](O)[C@H](O)[C@H]2O)cc1
inactive: Potency [1] | Potency [2] | Potency [3] | Potency [4] | Potency [5]

C=C1CCC2C(C)(C(=O)OC)CCCC2(C)C1CCC(C)CC(=O)O (stereo unspecified)
inactive: Potency [1] | Potency [2] | Potency [3] | Potency [4] | Potency [5] | Potency [6]

COC1CC(O[C@H]2CC[C@@]3(C)C(=CC[C@]4(O)C3[C@H](OC(C)=O)[C@@H](OC(=O)c3ccccc3)[C@]3(C)[C@@H](C(C)=O)CC[C@@]34O)C2)OC(C)C1OC1CC(OC)C(OC2CC(OC)C(OC3OC(C)C(OC4OC(CO)C(O)C(O)C4O)C(OC)C3O)C(C)O2)C(C)O1 (stereo partly specified)
inactive: outcome [1] inactive [at 9.52 µM] | activity change, negative = inhibition [2] -9.45% [at 9.73 µM] | outcome [3] inactive [at 11.6 µM] | activity change, negative = thiol reactive [4] 29.9% [at 11.5 µM] | activity, negative = inhibition [5] 2.42% [at 11.6 µM]

COC(=O)C1=CO[C@@H](O[C@@H]2O[C@H](CO[C@@H]3O[C@H](COC(=O)/C=C/c4cc(OC)c(O)c(OC)c4)[C@@H](O)[C@H](O)[C@H]3O)[C@@H](O)[C@H](O)[C@H]2O)[C@@H]2C(CO)=CC[C@H]12
active: Potency [4] 7.93 µM
inactive: Potency [1] | Potency [2] | Potency [3] | Potency [5] | Potency [6]

COc1ccc2[nH]c3c(-c4cccc5ccccc45)nccc3c2c1
inactive: Potency [1] | Potency [2] | Potency [3] | Potency [4] | Potency [5] | Potency [6]

Cc1cc(OCc2nc(-c3ccccc3Cl)cs2)ccc1OCC(=O)O
active: Potency [3] 9.53 µM
inactive: Potency [1] | Potency [2] | Potency [4] | Potency [5]

CC[C@H](C)[C@H](NC(=O)[C@H]([C@@H](C)CC)N(C)C(C)=O)C(=O)N[C@H](C(=O)N[C@@H](CC(C)C)C(=O)[C@@]1(C)CO1)[C@@H](C)O
inactive: Potency [1] | Potency [2] | Potency [3] | Potency [4] | Potency [5]

N#Cc1c(Oc2ccc(F)c(NC(=O)Cc3cccc(C(F)(F)F)c3)c2)ccc2nc(NC(=O)C3CC3)sc12
inactive: Potency [1] | Potency [2] | Potency [3] | Potency [4] | Potency [5]

CC(=O)OC[C@]12[C@H](OC(C)=O)C(=O)[C@@H]3[C@@H](OC(C)=O)[C@@]14O[C@@]3(C)COC(=O)c1cccnc1[C@@H](C)[C@H](C)C(=O)O[C@@H]([C@H](O)[C@@H]2OC(C)=O)[C@]4(C)O
inactive: Potency [1] | Potency [2] | Potency [3] | Potency [4] | Potency [5]

O=C(O)COCCN1CCN([C@H](c2ccccc2)c2ccc(Cl)cc2)CC1
inactive: Potency [1] | Potency [2] | Potency [3] | Potency [4] | Potency [5] | Potency [6]

CC12CCC(=O)C=C1C(O)CC1C2C(O)CC2(C)C1CC[C@]2(O)C(=O)CO (stereo partly specified)
inactive: Potency [1] | Potency [2] | activity change, negative = inhibition [3] 2.02% [at 11.6 µM] | activity change, negative = thiol reactive [4] -1.91% [at 11.5 µM] | activity, negative = inhibition [5] 4.05% [at 11.6 µM] | redox activity (% of DA3003) [6] -2.06% [at 11.5 µM]

CCC(O)C(C)C1CCC(C(C)C(=O)O)O1 (stereo unspecified)
active: Potency [4] 10.6 µM
inactive: Potency [1] | Potency [2] | Potency [3] | Potency [5]

C/C=C(\C)C(=O)O[C@H]1[C@@H](O[C@]2(COC(=O)CC(C)C)O[C@H](COC(=O)C(C)CC)[C@@H](OC(C)=O)[C@@H]2O)O[C@H](COC(C)=O)[C@@H](O)[C@@H]1O (stereo partly specified)
inactive: Potency [1] | Potency [2] | Potency [3] | Potency [4] | Potency [5] | Potency [6]
